Laboratory results taken from PubChem BioAssay (Tox21).
Results filed as inconclusive are left out. Active and inactive are the calls of the source. Unless noted, calls come from the whole dose curve; as a rule, active = well fitted curve in the direction sought with a large enough effect in the repeat runs; inconclusive = weak or mixed curves; inactive = no such curve, though single readings can be large; an effect the other way counts as inactive or inconclusive.

Legend:
[1] = qHTS assay to identify small molecule agonists of the peroxisome proliferator-activated receptor delta (PPARd) signaling pathway - cell viability counter screen (AID 743211); note: nearly all actives have a fitted effect of over 55% in size; note: potency is the fitted concentration of half-maximal effect
In short: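 PPARd-bla HEK293H cells (3000/well) were pre-incubated 5 h at 37 C, then exposed to compound for 17 h at 37 C. After 2 h with LiveBLAzer substrate, CellTiter-Glo was added to the same wells; luminescence read after 30 min at room temperature.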

[2] = qHTS assay to identify small molecule antagonists of the peroxisome proliferator-activated receptor delta (PPARd) signaling pathway - cell viability counter screen (AID 743213); note: nearly all actives have a fitted effect of over 50% in size; note: potency is the fitted concentration of half-maximal effect
In short: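 Viability counter-screen, qHTS format: PPARd-bla HEK293H, L165041 300 nM final, 17 h compound exposure at 37 C, CellTiter-Glo luminescence after 30 min RT.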

[3] = molecular target: Bile acid receptor (Homo sapiens) (UniProt Q96RI1); test: qHTS assay to identify small molecule antagonists of the farnesoid-X-receptor (FXR) signaling pathway (AID 743217; active = well fitted inhibition curve with a large enough effect in the signal ratio in the repeat runs, not every such curve was filed as active; the % refers to the signal ratio; note: potency is the fitted concentration of half-maximal effect)
In short: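 FRET fluorescence after 2 h room-temperature LiveBLAzer loading gives the readout. Prior step: FXR-bla HEK 293T cells, seeded and incubated 5 h, received test compounds plus 50 uM final CDCA for 16 h at 37 °C.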

[4] = qHTS assay to identify small molecule agonists of the farnesoid-X-receptor (FXR) signaling pathway - cell viability counter screen (AID 743218); note: nearly all actives have a fitted effect of over 45% in size; note: potency is the fitted concentration of half-maximal effect
In short: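 Readout: CellTiter-Glo luminescence, 30 min RT, multiplexed after the FXR-bla FRET reading. HEK 293T FXR-UAS-bla cells received compound 5 h post-plating and were incubated 16 h at 37 C.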

[5] = molecular target: Bile acid receptor (Homo sapiens) (UniProt Q96RI1); test: qHTS assay to identify small molecule agonists of the farnesoid-X-receptor (FXR) signaling pathway (AID 743220; active = well fitted activation curve with a large enough effect in the signal ratio in the repeat runs, not every such curve was filed as active; the % refers to the signal ratio)
In short: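 FXR-UAS-bla HEK 293T cells carrying a UAS-driven beta-lactamase reporter were plated for 5 h at 37C/5% CO2, then exposed to DMSO-dissolved Tox21 10K compounds for 16 h at 37C. A LiveBLAzer B/G FRET substrate was loaded for 2 h at room temperature before fluorescence reading.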

[6] = qHTS assay to identify small molecule antagonists of the farnesoid-X-receptor (FXR) signaling pathway - cell viability counter screen (AID 743221; active = well fitted cell-killing curve with a large enough effect in the repeat runs, not every such curve was filed as active; note: nearly all actives have a fitted effect of over 50% in size; note: potency is the fitted concentration of half-maximal effect)
In short: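 GeneBLAzer FXR-UAS-bla HEK 293T cells, compound plus chenodeoxycholic acid (50 uM final), 16 h at 37 C. CellTiter-Glo added to the same wells after the beta-lactamase read; luminescence read after 30 min at room temperature as viability.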

[7] = molecular target: Vitamin D3 receptor (Homo sapiens) (UniProt P11473); test: qHTS assay to identify small molecule agonists of the vitamin D receptor (VDR) signaling pathway (AID 743222; calls by dose curve)
In short: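 Following 4 h attachment at 37C, VDR-bla cells (2,000 per well) received DMSO-dissolved compounds or controls. After 16 h incubation, LiveBLAzer B/G FRET substrate was added and fluorescence read 2 h later at room temperature.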

[8] = molecular target: Vitamin D3 receptor (Homo sapiens) (UniProt P11473); test: qHTS assay to identify small molecule antagonists of the vitamin D receptor (VDR) signaling pathway (AID 743223; active = well fitted inhibition curve with a large enough effect in the signal ratio in the repeat runs, not every such curve was filed as active; the % refers to the signal ratio)
In short: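 VDR-bla cells were treated with compound plus 3 nM final 1alpha,25-dihydroxyvitamin D3 for 16 h at 37C. Beta-lactamase reporter read by B/G FRET substrate fluorescence after 2 h at room temperature. qHTS format.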

[9] = qHTS assay to identify small molecule antagonists of the vitamin D receptor (VDR) signaling pathway - cell viability counter screen (AID 743225); note: nearly all actives have a fitted effect of over 50% in size; note: potency is the fitted concentration of half-maximal effect
In short: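 VDR-UAS-bla HEK 293T cells were plated and incubated 4 h at 37C, then dosed with compound plus 3 nM (final) 1-alpha,25-dihydroxyvitamin D3 for 16 h. After the 2 h beta-lactamase read, viability in the same wells was read as CellTiter-Glo luminescence after 30 min at room temperature.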

[10] = qHTS assay to identify small molecule agonists of the NFkB signaling pathway - cell viability counter screen (AID 1159515; calls by dose curve; note: nearly all actives have a fitted effect of over 55% in size; note: potency is the fitted concentration of half-maximal effect)
In short: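 Plate 2,000 NFkB-bla ME-180 cells/well; incubate overnight. Add compounds, 5 hr at 37 C. Add FRET substrate, 1.5 hr RT. Add CellTiter-Glo, 30 min RT; read luminescence.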

[11] = qHTS assay to identify small molecule agonists of the endoplasmic reticulum stress response signaling pathway - cell viability counter screen (AID 1159517; calls by dose curve; note: nearly all actives have a fitted effect of over 50% in size; note: potency is the fitted concentration of half-maximal effect)
In short: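 After overnight attachment, ESRE-bla HeLa cells were treated with Tox21 library compounds for 5 hr. CellTiter-Glo luminescence, read 30 min post-addition at room temperature, reported viability.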

[12] = qHTS assay to identify small molecule antagonists of the retinoid-related orphan receptor gamma (ROR-gamma) signaling pathway - cell viability counter screen (AID 1159520); note: nearly all actives have a fitted effect of over 50% in size; note: potency is the fitted concentration of half-maximal effect
In short: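 Cytotoxicity was read from cellular ATP (CellTiter-Glo luminescence) after 16 hr at 37 C with 1 uM doxycycline induction. The inducer was added 2 hr after compound transfer to Tet-on ROR gamma CHO cells.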

[13] = qHTS assay to identify small molecule agonists of the AP-1 signaling pathway - cell viability counter screen (AID 1159525; calls by dose curve; note: nearly all actives have a fitted effect of over 55% in size; note: potency is the fitted concentration of half-maximal effect)
In short: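 Intracellular ATP by Cell Titer Glo luminescence (30 min, RT) in the same ME-180 AP-1-bla wells after the 5 h compound exposure at 37 °C. Normalised to tetra n-octyl ammonium bromide and DMSO controls.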

[14] = qHTS assay to identify small molecule agonists of the AP-1 signaling pathway (AID 1159526; calls by dose curve)
[15] = qHTS assay to identify small molecule agonists of the vitamin D receptor (VDR) signaling pathway - cell viability counter screen (AID 743224); note: nearly all actives have a fitted effect of over 50% in size; note: potency is the fitted concentration of half-maximal effect
In short: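 In parallel with the bla FRET readout, cytotoxicity toward VDR-bla cells after 16 h compound exposure was assessed by CellTiter-Glo, with luminescence recorded after a 30 min room-temperature incubation.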

[16] = molecular target: Retinoic acid receptor RXR-alpha (Homo sapiens) (UniProt P19793); test: qHTS assay to identify small molecule agonists of the RXR signaling pathway (AID 1159527; calls by dose curve; note: nearly all actives have a fitted effect of over 35% in size)
In short: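 GeneBLAzer RXR-alpha-UAS-bla HEK 293T cells in 2% charcoal-stripped FBS medium were exposed to compounds for 16 hr at 37 C in agonist mode. Beta-lactamase reporter read as 460/530 nm FRET ratio after 2 hr substrate loading.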

[17] = molecular target: Nuclear receptor ROR-gamma (Homo sapiens) (UniProt P51449); test: qHTS assay to identify small molecule antagonists of the retinoid-related orphan receptor gamma (ROR-gamma) signaling pathway (AID 1159521; note: nearly all actives have a fitted effect of over 50% in size; note: potency is the fitted concentration of half-maximal effect)
In short: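 Tet-on ROR-gamma CHO cells with ROR response element-luciferase reporter; compounds added 2 hr before 1 uM doxycycline induction, then 16 hr at 37 C. Antagonism scored as decreased ONE-Glo luminescence.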

[18] = molecular target: Peroxisome proliferator-activated receptor delta (Homo sapiens) (UniProt Q03181); test: qHTS assay to identify small molecule agonists of the peroxisome proliferator-activated receptor delta (PPARd) signaling pathway (AID 743212; calls by dose curve;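 note: HEK293H cells with PPARd UAS beta-lactamase reporter GeneBLAzer system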)
In short: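 Steps: seed PPARd-bla HEK293H cells; incubate 5 h, 37 C, 5% CO2; add compounds in DMSO; incubate, 37 C; add LiveBLAzer B/G FRET substrate; hold 2 h at room temperature; measure fluorescence.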

[19] = molecular target: Peroxisome proliferator-activated receptor delta (Homo sapiens) (UniProt Q03181); test: qHTS assay to identify small molecule antagonists of the peroxisome proliferator-activated receptor delta (PPARd) signaling pathway (AID 743215; active = well fitted inhibition curve with a large enough effect in the signal ratio in the repeat runs, not every such curve was filed as active; the % refers to the signal ratio;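 note: cells stimulated with agonist L165041 at 300 nM final during compound exposure; series mostly up to about 62 µM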)
In short: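 Fluorescence from cleaved LiveBLAzer B/G FRET substrate (2 h, room temperature) reports PPARd-driven beta-lactamase in HEK293H UAS-bla cells. Cells had been treated 17 h at 37 C with compound plus 300 nM final L165041.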

Measured: Potency

Sequence of Retinoic acid receptor RXR-alpha (Homo sapiens) (P19793 whole entry, looked up): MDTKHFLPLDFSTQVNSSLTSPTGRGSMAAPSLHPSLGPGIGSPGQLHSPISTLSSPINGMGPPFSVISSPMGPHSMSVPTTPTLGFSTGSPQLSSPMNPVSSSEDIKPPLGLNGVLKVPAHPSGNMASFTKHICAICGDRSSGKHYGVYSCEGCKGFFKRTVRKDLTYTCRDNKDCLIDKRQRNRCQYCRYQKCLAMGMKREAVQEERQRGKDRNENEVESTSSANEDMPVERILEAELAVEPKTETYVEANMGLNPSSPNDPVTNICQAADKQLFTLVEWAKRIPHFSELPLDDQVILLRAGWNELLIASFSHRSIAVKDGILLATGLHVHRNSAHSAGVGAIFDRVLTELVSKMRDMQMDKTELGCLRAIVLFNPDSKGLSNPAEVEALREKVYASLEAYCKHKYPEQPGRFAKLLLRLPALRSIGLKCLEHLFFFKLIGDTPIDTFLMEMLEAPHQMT
Sequence of Vitamin D3 receptor (Homo sapiens) (P11473 whole entry, looked up): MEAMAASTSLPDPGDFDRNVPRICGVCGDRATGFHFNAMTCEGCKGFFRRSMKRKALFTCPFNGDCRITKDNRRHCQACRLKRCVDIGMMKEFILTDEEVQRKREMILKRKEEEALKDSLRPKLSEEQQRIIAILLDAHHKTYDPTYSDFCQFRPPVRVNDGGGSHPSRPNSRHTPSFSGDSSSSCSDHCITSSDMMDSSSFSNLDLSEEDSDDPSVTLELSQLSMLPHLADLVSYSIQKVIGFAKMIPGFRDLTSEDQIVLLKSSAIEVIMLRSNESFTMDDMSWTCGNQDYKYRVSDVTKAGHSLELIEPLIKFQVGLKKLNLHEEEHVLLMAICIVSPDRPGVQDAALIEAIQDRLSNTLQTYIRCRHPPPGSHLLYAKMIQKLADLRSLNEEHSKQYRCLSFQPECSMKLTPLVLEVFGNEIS
Sequence of Bile acid receptor (Homo sapiens) (Q96RI1 whole entry, looked up): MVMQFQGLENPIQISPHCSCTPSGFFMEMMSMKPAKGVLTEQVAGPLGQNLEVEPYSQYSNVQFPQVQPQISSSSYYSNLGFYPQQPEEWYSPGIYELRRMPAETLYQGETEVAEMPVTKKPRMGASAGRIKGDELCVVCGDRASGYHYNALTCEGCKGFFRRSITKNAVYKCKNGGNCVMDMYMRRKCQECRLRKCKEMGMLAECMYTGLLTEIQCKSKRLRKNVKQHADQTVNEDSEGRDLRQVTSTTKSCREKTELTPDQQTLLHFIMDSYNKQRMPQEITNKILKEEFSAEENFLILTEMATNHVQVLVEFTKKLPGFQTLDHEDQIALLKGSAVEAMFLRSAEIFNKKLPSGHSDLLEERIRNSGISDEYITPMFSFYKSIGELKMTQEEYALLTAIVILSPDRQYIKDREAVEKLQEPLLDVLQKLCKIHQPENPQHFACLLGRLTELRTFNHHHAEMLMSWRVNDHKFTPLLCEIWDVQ
Sequence of Peroxisome proliferator-activated receptor delta (Homo sapiens) (Q03181 whole entry, looked up): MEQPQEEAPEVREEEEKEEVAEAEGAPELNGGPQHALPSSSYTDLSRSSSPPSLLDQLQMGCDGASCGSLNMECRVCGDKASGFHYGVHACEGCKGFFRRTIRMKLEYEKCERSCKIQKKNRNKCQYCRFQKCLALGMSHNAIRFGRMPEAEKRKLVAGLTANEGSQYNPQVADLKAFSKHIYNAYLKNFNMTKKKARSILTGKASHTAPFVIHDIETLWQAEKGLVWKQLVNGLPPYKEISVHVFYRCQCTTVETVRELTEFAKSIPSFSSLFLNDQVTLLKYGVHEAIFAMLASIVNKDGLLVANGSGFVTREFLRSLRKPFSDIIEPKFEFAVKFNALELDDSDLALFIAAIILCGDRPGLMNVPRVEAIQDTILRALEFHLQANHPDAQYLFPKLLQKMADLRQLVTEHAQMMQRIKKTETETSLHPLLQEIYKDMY

C[C@]12CCC(=O)C=C1CC[C@@H]1[C@@H]2[C@@H](O)C[C@@]2(C)[C@H]1CC[C@]2(O)C(=O)COC(=O)CCC(=O)O
not listed: [15] | [16] | [17] | [18] | [19]
inactive: all other assays above

CC(C)(C)c1ccc(C(=O)O)cc1
not listed: [8] | [17] | [18] | [19]
inactive: all other assays above

O=c1[nH]cnc2nc[nH]c12
not listed: [2] | [7] | [8] | [13] | [15] | [18] | [19]
inactive: all other assays above

CCCCc1oc2ccc(NS(C)(=O)=O)cc2c1C(=O)c1ccc(OCCCN(CCCC)CCCC)cc1
active: [1] 16.8 µM | [2] 23.7 µM | [4] 26.6 µM | [9] 23.9 µM | [10] 26.8 µM | [11] 21.3 µM | [12] 26.6 µM | [17] 23.7 µM

Cc1ccc(-n2nc(C(C)(C)C)cc2NC(=O)Nc2ccc(OCCN3CCOCC3)c3ccccc23)cc1
active: [3] 16.8 µM
inactive: [5] | [15] | [9] | [10] | [11] | [12] | [13] | [14]

Cc1oc(-c2ccccc2)nc1CCC(=O)c1ccc(CC2SC(=O)NC2=O)cc1 (centres undefined)
inactive: [1] | [2] | [4] | [6] | [8] | [15] | [10] | [11] | [12] | [14]

O=[N+]([O-])c1cc([N+](=O)[O-])c2ccc(S(=O)(=O)O)cc2c1O
inactive: [1] | [2] | [4] | [15] | [9] | [10] | [11] | [12] | [13]

[O-][n+]1ccccc1SSc1cccc[n+]1[O-]
inactive: [18]
active: [1] 0.13 µM | [2] 0.206 µM | [4] 0.326 µM | [6] 0.206 µM | [15] 0.164 µM | [10] 0.233 µM | [11] 4.14 µM | [12] 0.103 µM

CC(=O)SC[C@@H](Cc1ccccc1)C(=O)NCC(=O)OCc1ccccc1
not listed: [1] | [3] | [5] | [7] | [8] | [13] | [17]
inactive: all other assays above

CC(C)OC(=O)c1cc2c(OCC(O)CNC(C)(C)C)cccc2[nH]1 (centres undefined)
inactive: [2] | [19] | [4] | [7] | [15] | [9] | [10] | [11] | [12] | [14]

CCCCCCCCCCCCCCCS(=O)(=O)Oc1ccccc1
not listed: [3] | [6] | [13] | [14] | [17] | [18] | [19]
inactive: all other assays above

CC/C(=C(\c1ccc(O)cc1)c1ccc(OCCN(C)C)cc1)c1ccccc1
active: [1] 11 µM | [2] 21.9 µM | [4] 15.5 µM | [6] 24.6 µM | [9] 19.5 µM | [10] 49.1 µM | [11] 61.8 µM | [12] 34.4 µM | [13] 27.6 µM

O=C1Cc2cc(CCN3CCN(c4nsc5ccccc45)CC3)c(Cl)cc2N1
active: [1] 29.8 µM | [2] 26.6 µM | [9] 23.9 µM | [10] 23.9 µM
inactive: [11] | [12]

CC(C)n1nc(-c2cc3cc(O)ccc3[nH]2)c2c(N)ncnc21
inactive: [18] | [6] | [9] | [10] | [14]
active: [1] 13.3 µM | [15] 15 µM | [11] 9.52 µM | [12] 2.98 µM

CSc1ccc2c(c1)C(N1CCN(C)CC1)Cc1ccccc1S2 (centres undefined)
inactive: [3] | [5] | [12] | [13]
active: [1] 29.8 µM | [2] 16.8 µM | [4] 26.6 µM | [15] 23.7 µM | [10] 23.9 µM | [11] 19 µM

O=[N+]([O-])c1ccccc1Nc1ccccc1
not listed: [3] | [5] | [13] | [17] | [18] | [19]
inactive: all other assays above

NNc1nc(-c2ccc(N)cc2)cs1
active: [4] 6.92 µM
not listed: [1] | [14] | [16] | [17]
inactive: all other assays above

CCN(CC)CCCC(C)Nc1c2ccc(Cl)cc2nc2ccc(OC)cc12 (centres undefined)
active: [1] 11.9 µM | [2] 29.8 µM | [4] 13.3 µM | [9] 23.9 µM
inactive: [10] | [11] | [12] | [13]

CC(C)(C)c1ccc(C(=O)CCCN2CCC(OC(c3ccccc3)c3ccccc3)CC2)cc1
inactive: [5]
active: [2] 16.8 µM | [4] 26.6 µM | [10] 23.9 µM | [11] 23.9 µM | [12] 21.1 µM | [13] 15.1 µM

CCOc1nc2cccc(C(=O)OC(C)OC(=O)OC3CCCCC3)c2n1Cc1ccc(-c2ccccc2-c2nn[nH]n2)cc1 (centres undefined)
active: [1] 17.4 µM | [2] 17.4 µM | [4] 15.5 µM | [15] 27.5 µM | [9] 19.5 µM | [10] 43.6 µM | [11] 21.9 µM | [12] 24.3 µM
inactive: [5]

CCCCN(CCCC)c1ccc(C(=O)c2ccccc2C(=O)O)c(O)c1
active: [1] 44.1 µM | [2] 44.1 µM | [11] 35 µM
inactive: [5] | [10] | [17] | [13] | [14]

Cc1cc(=O)oc2cc(N(C)C)ccc12
inactive: [1] | [2] | [4] | [6] | [15] | [9] | [10] | [11] | [12] | [13]

O=C(O)c1c(Cl)cccc1Cl
not listed: [7] | [8] | [12]
inactive: all other assays above

Cc1onc(-c2c(Cl)cccc2Cl)c1C(=O)N[C@@H]1C(=O)N2[C@@H]1SC(C)(C)[C@@H]2C(=O)O
not listed: [3] | [5] | [8] | [14] | [16] | [17] | [18] | [19]
inactive: all other assays above

CCN(CCC#N)c1ccc(N=Nc2c(Cl)cc([N+](=O)[O-])cc2Cl)cc1
inactive: [18] | [19] | [5] | [15] | [10] | [11] | [12] | [13]
